Measured values: PubChem BioAssay
Active and inactive are the calls of the source. Unless noted, the rule behind the calls is not given here.

Key:
[1] = HepG2 liver cancer cell viability effects, profiling panel, resazurin fluorescence, 24 h, PK04 Diversity Set (AID 1172); settings: higher = more signal
[2] = basal S. cerevisiae growth modulation, no modifier, primary screen, OD600, strain BY4716, 24 h, basal condition (AID 1173); settings: OD600, 24 h, higher = more signal, called active from +8 up or from −8 down
[3] = MM1S myeloma cell viability, profiling panel, resazurin fluorescence, basal, 24 h, PK04 Diversity Set (AID 1174); settings: higher = more signal, called active from +8 up or from −8 down;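 note: MM1S multiple myeloma cell line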
[4] = target: Dihydroorotate dehydrogenase (quinone), mitochondrial (Plasmodium falciparum (isolate 3D7)) (UniProt Q08210); test: PfDHODH enzyme inhibitors, primary screen, biochemical, C-terminal His tag, absorbance 600 nm (AID 1175); settings: DCIP absorbance 600 nm, higher = more signal, called active from +8 up or from −8 down;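 note: recombinant parasite enzyme with a five histidine tag at its C terminus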
[5] = P. aeruginosa biofilm formation inhibitors, primary screen, strain PAO1, LB-PBS medium, absorbance 600 nm (AID 1176); settings: P. aeruginosa PAO1 growth/biofilm, A600, 12 h; higher = more signal
[6] = S. cerevisiae RM11-1a growth modifiers, primary screen, strain RM11-1a, OD600, basal, 24 h (AID 1177); settings: OD600, 24 h, higher = more signal, called active from +8 up or from −8 down;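 note: cultures grown under basal conditions with no added stressor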
[7] = E. coli acrAB mutant growth effects, primary screen, E. coli filamentation inducers, strain DRC39, OD650, 24 h (AID 1178); settings: higher = more signal, called active from +8 up or from −8 down;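 note: growth measured as culture turbidity by optical density at 650 nm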
[8] = E. coli acrAB mutant growth effects, primary screen, E. coli filamentation inducers, strain DRC39, OD650, 48 h (AID 1179);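 note: screen aims at cell division blockers that make cells filament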; settings: E. coli DRC39 delta-acrAB growth, higher = more signal, called active from +8 up or from −8 down
[9] = RPMI8226 myeloma cell viability, profiling panel, resazurin fluorescence, basal, 24 h, PK04 Diversity Set (AID 1180); settings: higher = more signal;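 note: RPMI8826 multiple myeloma cell line at 5000 cells per well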
[10] = target: E3 ubiquitin-protein ligase XIAP (Homo sapiens) (UniProt P98170); test: XIAP binders, primary screen, biophysical, small-molecule microarray, fluorescence 635 nm (AID 1181); settings: small-molecule microarray binding, higher = more signal;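 note: score merges 667 nm emission and signal to noise over triplicate slides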
[11] = tested on: XIP peptide (Xip251-270) binding; test: small-molecule binders of XIP peptide, primary screen, biochemical, small-molecule microarray, fluorescence 635/667 nm, 0.1 µg/mL protein (AID 1182); settings: fluorescent protein binding, 635 nm, higher = more signal, called active from +8 up or from −8 down
[12] = tested on: XIP peptide (Xip251-270); test: small-molecule binders of XIP peptide, primary screen, biochemical, small-molecule microarray, fluorescence 635/667 nm, 0.5 µg/mL protein (AID 1183); settings: small-molecule microarray binding, fluorescence 635 nm; higher = more signal
[13] = Plasmodium falciparum growth inhibition, primary screen, strain 3D7, DAPI fluorescence, 100 nL (AID 1184);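 note: parasites grown inside human red blood cells in medium with human serum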; settings: P. falciparum 3D7 growth, 3 d, higher = more signal
[14] = target: Homeobox protein Hox-A13 (Mus musculus) (UniProt Q62424); test: inhibitors of HoxA13-DNA binding, primary screen, biochemical, fluorescence polarization, labeled oligonucleotide (AID 1185); settings: 15 min, higher = more signal, called active from +8 up or from −8 down
[15] = inhibitors of hydroxyurea-induced Chk1 phosphorylation, primary screen, imaging, HeLa, phospho-Chk1 antibody, percent positive cells (AID 1186); settings: hydroxyurea-induced phospho-Chk1 immunofluorescence imaging, higher = more signal
[16] = inhibitors of hydroxyurea-induced Chk1 phosphorylation, primary screen, imaging, HeLa, phospho-Chk1 nuclear intensity (AID 1187); settings: hydroxyurea-induced phospho-Chk1 immunofluorescence imaging, higher = more signal

Sequence of Dihydroorotate dehydrogenase (quinone), mitochondrial (Plasmodium falciparum (isolate 3D7)) (Q08210 whole entry, looked up): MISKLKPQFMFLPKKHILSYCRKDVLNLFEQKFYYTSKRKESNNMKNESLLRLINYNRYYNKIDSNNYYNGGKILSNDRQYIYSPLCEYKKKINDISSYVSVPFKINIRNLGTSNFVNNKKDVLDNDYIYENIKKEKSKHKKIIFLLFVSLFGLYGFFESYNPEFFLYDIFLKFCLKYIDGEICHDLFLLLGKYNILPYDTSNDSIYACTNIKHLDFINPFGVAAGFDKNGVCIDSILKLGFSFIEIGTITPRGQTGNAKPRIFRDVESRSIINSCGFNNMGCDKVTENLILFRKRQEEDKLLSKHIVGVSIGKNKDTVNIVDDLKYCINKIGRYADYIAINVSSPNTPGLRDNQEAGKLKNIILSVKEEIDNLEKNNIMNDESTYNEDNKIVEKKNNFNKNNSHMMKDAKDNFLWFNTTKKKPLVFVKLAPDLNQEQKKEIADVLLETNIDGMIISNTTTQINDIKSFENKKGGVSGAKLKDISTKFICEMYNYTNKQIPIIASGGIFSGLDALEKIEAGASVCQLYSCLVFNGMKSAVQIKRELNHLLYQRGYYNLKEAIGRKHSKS
Sequence of E3 ubiquitin-protein ligase XIAP (Homo sapiens) (P98170 whole entry, looked up): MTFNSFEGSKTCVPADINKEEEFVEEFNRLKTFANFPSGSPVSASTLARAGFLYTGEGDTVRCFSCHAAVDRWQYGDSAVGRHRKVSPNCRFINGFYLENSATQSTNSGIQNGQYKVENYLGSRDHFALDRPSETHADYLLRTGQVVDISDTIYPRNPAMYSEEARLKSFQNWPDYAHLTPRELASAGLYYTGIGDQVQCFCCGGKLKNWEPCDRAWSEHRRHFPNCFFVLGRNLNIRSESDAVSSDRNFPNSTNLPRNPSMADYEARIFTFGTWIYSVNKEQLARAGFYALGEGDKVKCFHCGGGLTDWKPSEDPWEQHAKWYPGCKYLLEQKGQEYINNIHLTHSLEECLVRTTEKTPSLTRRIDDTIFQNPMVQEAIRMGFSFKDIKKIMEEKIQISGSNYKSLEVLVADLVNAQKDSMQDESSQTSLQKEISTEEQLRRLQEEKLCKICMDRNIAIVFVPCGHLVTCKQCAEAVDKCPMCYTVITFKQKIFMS
Sequence of Homeobox protein Hox-A13 (Mus musculus) (Q62424 whole entry, looked up): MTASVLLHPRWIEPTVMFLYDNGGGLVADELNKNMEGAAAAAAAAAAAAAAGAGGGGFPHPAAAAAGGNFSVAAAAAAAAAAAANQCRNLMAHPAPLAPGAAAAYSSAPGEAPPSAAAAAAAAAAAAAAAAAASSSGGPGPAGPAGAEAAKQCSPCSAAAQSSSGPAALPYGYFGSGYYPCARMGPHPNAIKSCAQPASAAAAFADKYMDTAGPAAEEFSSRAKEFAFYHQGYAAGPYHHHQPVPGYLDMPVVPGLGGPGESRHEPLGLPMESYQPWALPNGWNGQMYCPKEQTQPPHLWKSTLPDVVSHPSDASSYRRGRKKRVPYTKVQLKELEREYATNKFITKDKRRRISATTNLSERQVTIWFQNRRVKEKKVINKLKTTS

Compound | z-score [1] | z-score [2] | z-score [3] | composite z-score [4] | z-score [5] | z-score [6] | z-score [7] | z-score [8] | z-score [9] | composite z-score [10] | composite z-score [11] | composite z-score [12] | z-score [13] | z-score [14] | z-score [15] | z-score [16]
CC1CC/C=C\[C@H]2OC34C=CCN(C(C)C)C(=O)[C@H]3N(C(C)CO)C(=O)[C@@H]4C2C(=O)O1 (some centres undefined) | 0.741 | 0.306 (inactive) | 1.05 (inactive) | -0.0766 (inactive) | 2.9 (inactive) | 0.477 (inactive) | 0.355 (inactive) | 0.553 (inactive) | 0.832 | 0.0345 | -0.275 (inactive) | 0.384 | -0.577 | -5.82 (inactive) | -0.829 (inactive) | -0.249 (inactive)
O=C1N(Cc2ccccc2)Cc2ccccc2C[C@@]12COC(c1ccc(OCCCO)cc1)=N2 | 0.775 | 0.842 (inactive) | -8.43 (active) | 0.719 (inactive) | -0.289 (inactive) | 4.69 (inactive) | 1.42 (inactive) | 0.0613 (inactive) | -2.81 | -0.124 | 0.704 (inactive) | 0.311 | -2.08 | -4.67 (inactive) | -0.266 (inactive) | 0.273 (inactive)
Cc1ccc(S[C@]2(C(=O)NC(C)C)CC(=O)N(Cc3ccccc3)[C@@H]2c2ccc(CO)cc2)cc1 | 0.15 | -0.0962 (inactive) | -0.792 (inactive) | -1.33 (inactive) | 0.637 (inactive) | -0.949 (inactive) | 1.19 (inactive) | 1.62 (inactive) | 1 | -0.177 | 1.13 (inactive) | 0.123 | 0.14 | -1.54 (inactive) | -0.412 (inactive) | -0.32 (inactive)
C=CCNC(=O)[C@@H]1[C@H]2C(=O)O[C@H](c3ccccc3)[C@H](c3ccccc3)N2[C@H](c2ccc(OCCO)cc2)[C@@]12C(=O)Nc1ccc(C#CCNC(N)=O)cc12 | -0.0448 | 1.23 (inactive) | -0.286 (inactive) | -0.157 (inactive) | 1.18 (inactive) | 1.06 (inactive) | 0.0047 (inactive) | -0.568 (inactive) | 0.671 | 0.129 | 2.5 (inactive) | 0.561 | 0.175 | -3.63 (inactive) | 0.286 (inactive) | 0.0132 (inactive)
CN1C(=O)C2CC=C(C3=CCO[C@@H]3[C@H]3CCCN3S(=O)(=O)c3ccccc3[N+](=O)[O-])CC2C1=O (some centres undefined) | 0.277 | 0.175 (inactive) | -0.354 (inactive) | -0.912 (inactive) | 0.425 (inactive) | 0.0123 (inactive) | 0.527 (inactive) | 0.189 (inactive) | 0.0213 | -0.187 | 0.162 (inactive) | 0.728 | 0.561 | -6.57 (inactive) | -0.0719 (inactive) | 0.234 (inactive)
N#Cc1ccc(NN2C(C(O)c3ccc(B(O)O)cc3)C=CC3CN(c4ccccc4)C(=O)C32)cc1 (centres undefined) | -0.595 | -15.4 (active) | -1.25 (inactive) | -0.883 (inactive) | 0.475 (inactive) | 1.56 (inactive) | 0.898 (inactive) | 0.934 (inactive) | -0.662 | -0.0917 | -0.0004 (inactive) | 0.658 | -0.0223 | -2.55 (inactive) | -1.03 (inactive) | -0.622 (inactive)
Cc1ccc(N2C(=O)c3ccccc3[C@@H](C(=O)NCCN3CCOCC3)[C@@H]2c2ccc(CO)cc2)nc1 | 0.925 | 0.473 (inactive) | 0.544 (inactive) | 0.434 (inactive) | -0.618 (inactive) | 0.537 (inactive) | 0.193 (inactive) | 0.663 (inactive) | 0.547 | 0.0095 | 0.0616 (inactive) | 0.669 | 1.41 | -1.67 (inactive) | 0.0197 (inactive) | 0.274 (inactive)
O=C1O[C@H](c2ccccc2)[C@H](c2ccccc2)N2[C@H]1[C@@H](C(=O)O)[C@]1(C(=O)Nc3ccc(C#CC4(O)CCCCCC4)cc31)[C@H]2c1ccccc1OCCO | 1.15 | -1.72 (inactive) | -0.65 (inactive) | -2.25 (inactive) | -0.645 (inactive) | 3.22 (inactive) | 0.703 (inactive) | 0.732 (inactive) | 0.305 | -0.0666 | 0.168 (inactive) | 0.779 | -0.21 | -5.71 (inactive) | 0.152 (inactive) | 0.579 (inactive)
[N-]=[N+]=Nc1ccccc1C[C@@]1(C(=O)NCC(O)CO)N=C(c2ccc(OCCCO)cc2)O[C@@H]1c1ccccc1N=[N+]=[N-] (some centres undefined) | -2.15 | -1.75 (inactive) | -2.42 (inactive) | 0.791 (inactive) | 0.122 (inactive) | 0.629 (inactive) | 0.2 (inactive) | -0.456 (inactive) | -2.25 | 0.0651 | 0.0609 (inactive) | 0.0519 | -2.15 | -2.28 (inactive) | -0.0996 (inactive) | 0.263 (inactive)
COc1c(C)cc(-c2cc3c(c(CCc4ccccc4)n2)[Si](C(C)C)(C(C)C)O[C@H]3c2ccccc2)cc1C | -0.0275 | 0.597 (inactive) | 0.135 (inactive) | 0.0798 (inactive) | 0.608 (inactive) | 1.42 (inactive) | -0.754 (inactive) | -0.744 (inactive) | -3.7 | -0.195 | -0.0596 (inactive) | 0.0209 | -2.29 | 1.6 (inactive) | -0.0936 (inactive) | 0.0911 (inactive)
CCOC(=O)C1=C[C@@H](C(C)(C)C)N(S(=O)(=O)c2ccc(C)cc2)[C@H]1c1ccc(OC)cc1 | -0.294 | 1.9 (inactive) | -0.0789 (inactive) | -0.0972 (inactive) | -0.473 (inactive) | 1.88 (inactive) | 0.33 (inactive) | -0.27 (inactive) | -1.23 | -0.149 | 0.58 (inactive) | 0.582 | -1.88 | -0.488 (inactive) | 0.15 (inactive) | 0.503 (inactive)
[N-]=[N+]=NCc1ccccc1C[C@@]1(C(N)=O)N=C(c2ccc(OCCCO)cc2)O[C@@H]1c1ccccc1N=[N+]=[N-] | 0.304 | -1.35 (inactive) | -1.32 (inactive) | 0.474 (inactive) | 2.28 (inactive) | 0.0193 (inactive) | 0.207 (inactive) | -0.893 (inactive) | -0.644 | 0.0871 | 0.497 (inactive) | 0.63 | -2.41 | -4.99 (inactive) | 0.627 (inactive) | 1.02 (inactive)
CC(C)N1C(=O)[C@@]2(Cc3ccccc31)c1ccccc1C(=O)N(Cc1ccccc1)[C@H]2c1ccc(CO)cc1 | -0.147 | 2.07 (inactive) | 0.144 (inactive) | -19.1 (active) | 0.338 (inactive) | 1.69 (inactive) | 0.367 (inactive) | -0.665 (inactive) | 0.0769 | -0.337 | -0.205 (inactive) | -0.0467 | -0.32 | -0.075 (inactive) | 0.273 (inactive) | 0.685 (inactive)
CCCCC(=C=CC[C@H](O)c1ccccc1OCCO)CCO | -0.259 | -1.3 (inactive) | 0.189 (inactive) | -0.228 (inactive) | 0.755 (inactive) | 0.493 (inactive) | -0.295 (inactive) | -0.224 (inactive) | -0.0336 | -0.223 | 1.47 (inactive) | -0.0255 | -0.315 | -3.54 (inactive) | 0.324 (inactive) | 0.181 (inactive)
CC(C)Cc1ccc(CN2CC[C@@H](NC(=O)c3ccccc3)C2)cc1 | -0.375 | -7.1 (inactive) | -0.18 (inactive) | 0.228 (inactive) | -0.0248 (inactive) | 2.05 (inactive) | 0.295 (inactive) | 0.118 (inactive) | -0.193 | -0.135 | 0.321 (inactive) | 0.447 | -1.68 | -1.52 (inactive) | -0.681 (inactive) | -0.744 (inactive)
COc1ccc([Si](C)(C)[C@@H]2[C@@H](CC(=O)N3Cc4ccccc4C[C@H]3CO)O[C@]3(C(=O)N(Cc4ccc(I)cc4)c4ccccc43)[C@H]2C)cc1 | 0.454 | -0.0671 (inactive) | -1 (inactive) | 0.312 (inactive) | 0.662 (inactive) | 2.33 (inactive) | 0.101 (inactive) | -0.092 (inactive) | -0.336 | 0.262 | 0.153 (inactive) | 0.477 | -2.83 | -2.35 (inactive) | -0.67 (inactive) | -0.295 (inactive)
C=CCN1C(=O)[C@]2(O[C@H](CCO)[C@@H]([Si](C)(C)c3ccc(OC)cc3)[C@@H]2C)c2cc(N3C(=O)c4ccccc4Oc4ccccc43)ccc21 | -5.91 | 0.84 (inactive) | -8.74 (active) | 1.11 (inactive) | 0.106 (inactive) | 4.06 (inactive) | 0.229 (inactive) | -0.757 (inactive) | -6.28 | -0.138 | 0.297 (inactive) | 0.671 | -2.42 | -4.93 (inactive) | -1.05 (inactive) | -1.5 (inactive)
COc1cccc(C)c1NC(=O)O[C@H]1[C@H](OC(=O)Nc2ccccc2-c2ccccc2)[C@@H](OC(=O)Nc2ccccc2-c2ccccc2)[C@@H](OC)O[C@@H]1CO | -2.77 | 2.22 (inactive) | -3.21 (inactive) | 1.24 (inactive) | 1.23 (inactive) | 4.5 (inactive) | -0.349 (inactive) | -0.846 (inactive) | -2.61 | 0.268 | 1.22 (inactive) | 0.89 | -2.26 | -3.57 (inactive) | 0.609 (inactive) | 0.604 (inactive)
C=C(C(=O)CC[C@@H](OC(=O)c1ccccc1-c1ccccc1C(=O)O)c1ccc(OCCO)cc1)C(C)C | -0.304 | -1.3 (inactive) | 0.089 (inactive) | -1.29 (inactive) | 0.85 (inactive) | -0.718 (inactive) | -0.166 (inactive) | -0.135 (inactive) | 0.488 | -0.101 | -0.206 (inactive) | 0.568 | -2.12 | -5.47 (inactive) | 0.468 (inactive) | 0.59 (inactive)
